Results from PubChem BioAssay (Tox21).
“And” between values parts separate entries of the source, which are not always exact repeats. Equal values may be shown once. Results filed as inconclusive are left out. Some structures have more than one record in an assay (separate samples or runs), and their calls can disagree. The source made the active and inactive calls. Calls come from the whole dose curve; as a rule, active = well fitted curve in the direction sought with a large enough effect in the repeat runs; inconclusive = weak or mixed curves; inactive = no such curve, though single readings can be large; an effect the other way counts as inactive or inconclusive.

Columns and labels:
[1] = A CellTox Green Cytotoxicity Assay to monitor cytotoxicity in HEK293 cells - 0 hour (AID 1224869); note: nearly all actives have a fitted effect of over 50% in size
In short: (§1)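 Nonlytic real-time cytotoxicity: HEK293 + CellTox Green reagent plated, 5 h preincubation, pintool compound addition (23 nL in DMSO), 37 C for 40 h, fluorescence measured at successive time points.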

[2] = qHTS RealTime-Glo MT Cell Viability Assay in HepG2 cells - 40 hour (AID 1224870); note: nearly all actives have a fitted effect of over 50% in size
In short: (§2)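 Real-time viability: cells seeded at 600 per well together with NanoLuc and cell-permeant prosubstrate, compounds added after 5 h incubation. Luminescence tracked at 0, 8, 16, 24, 32 and 40 h of exposure.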

[3] = A CellTox Green Cytotoxicity Assay to monitor cytotoxicity in HEK293 cells - 40 hour (AID 1224871); note: nearly all actives have a fitted effect of over 45% in size; note: potency is the fitted concentration of half-maximal effect
In short: as §1

[4] = qHTS RealTime-Glo MT Cell Viability Assay in HEK293 cells - 16 hour (AID 1224872); note: top concentration of the series differs between compounds; nearly all actives have a fitted effect of over 50% in size
In short: (§3)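 Quantitative high-throughput screen of the Tox21 10K library in HEK293: cells and RealTime-Glo reagents plated together, compound added at 5 h, luminescence monitored through 40 h at 37 C.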

[5] = qHTS RealTime-Glo MT Cell Viability Assay in HepG2 cells - 8 hour (AID 1224873); note: nearly all actives have a fitted effect of over 55% in size
In short: as §2

[6] = qHTS RealTime-Glo MT Cell Viability Assay in HEK293 cells - 40 hour (AID 1224874); settings: RealTime-Glo luminescence; max response: stronger effect = lower value; note: nearly all actives have a fitted effect of over 50% in size; note: potency is the fitted concentration of half-maximal effect
In short: (§4)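 Cells were seeded together with NanoLuc luciferase and a prosubstrate that viable cells reduce to a luciferase substrate. After a 5 h incubation at 37 C/5% CO2, compounds were added and luminescence was measured repeatedly during 40 h of treatment.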

[7] = A CellTox Green Cytotoxicity Assay to monitor cytotoxicity in HEK293 cells - 24 hour (AID 1224875); note: series mostly up to about 77 µM; nearly all actives have a fitted effect of over 45% in size
In short: as §1

[8] = A CellTox Green Cytotoxicity Assay to monitor cytotoxicity in HepG2 cells - 16 hour (AID 1224876); note: nearly all actives have a fitted effect of over 45% in size
In short: (§5)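 Read-out is fluorescence of a cyanine dye excluded from live cells that stains DNA of dead HepG2 cells, with signal proportional to cytotoxicity. Plates were read at 0, 8, 16, 24, 32 and 40 h after compound addition.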

[9] = qHTS RealTime-Glo MT Cell Viability Assay in HepG2 cells - 32 hour (AID 1224877); note: nearly all actives have a fitted effect of over 55% in size
In short: (§6)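 Compound treatment began 5 h after plating HepG2 cells (600/well) with NanoLuc luciferase and prosubstrate. Plates stayed at 37 C for 40 h; luminescence was captured at six time points, 0 h through 40 h.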

[10] = A CellTox Green Cytotoxicity Assay to monitor cytotoxicity in HepG2 cells - 24 hour (AID 1224878); note: nearly all actives have a fitted effect of over 45% in size
In short: as §5

[11] = A CellTox Green Cytotoxicity Assay to monitor cytotoxicity in HepG2 cells - 40 hour (AID 1224879); note: nearly all actives have a fitted effect of over 40% in size
In short: as §5

[12] = qHTS RealTime-Glo MT Cell Viability Assay in HEK293 cells - 0 hour (AID 1224880)
In short: as §4

[13] = A CellTox Green Cytotoxicity Assay to monitor cytotoxicity in HEK293 cells - 32 hour (AID 1224881); note: nearly all actives have a fitted effect of over 40% in size
In short: as §1

[14] = A CellTox Green Cytotoxicity Assay to monitor cytotoxicity in HepG2 cells - 0 hour (AID 1224882); note: nearly all actives have a fitted effect of over 35% in size
In short: as §5

[15] = A CellTox Green Cytotoxicity Assay to monitor cytotoxicity in HepG2 cells - 32 hour (AID 1224883); note: nearly all actives have a fitted effect of over 50% in size
In short: as §5

[16] = A CellTox Green Cytotoxicity Assay to monitor cytotoxicity in HEK293 cells - 8 hour (AID 1224884); note: nearly all actives have a fitted effect of over 35% in size
In short: as §1

[17] = qHTS RealTime-Glo MT Cell Viability Assay in HEK293 cells - 32 hour (AID 1224868)
In short: as §3

[18] = qHTS RealTime-Glo MT Cell Viability Assay in HepG2 cells - 24 hour (AID 1224867); note: nearly all actives have a fitted effect of over 50% in size
In short: as §6
% is set by controls: 0 for no effect and ±100 for the full control effect.

OCCOCCN1CCN(C2=Nc3ccccc3Sc3ccccc32)CC1
inactive: outcome [1] | outcome [2] | Potency [3] | Potency [4] | outcome [5] | max response [6] -19.6% | Potency [7] | Potency [8] | outcome [9] | Potency [10] | Potency [11] | Potency [12] | Potency [13] | outcome [14] | Potency [15] | outcome [16]
active: Potency [6] 9.52 µM

O=C(O)c1ccc2c(c1)C(=O)OC2=O
inactive: Potency [17] | outcome [2] | Potency [3] | Potency [4] | outcome [5] | max response [6] 5.17% and 0.547% | Potency [7] | Potency [8] | outcome [9] | Potency [10] | Potency [11] | Potency [12] | Potency [13] | outcome [14] | Potency [15] | outcome [16]

O=c1[nH]c(=O)n([C@H]2CCCO2)cc1F
inactive: outcome [1] | outcome [2] | Potency [3] | Potency [4] | outcome [5] | max response [6] -9.43% and 1.8% | Potency [7] | outcome [9] | Potency [10] | Potency [11] | Potency [12] | Potency [13] | outcome [14] | Potency [15] | outcome [16]

C#C[C@]1(O)CC[C@H]2[C@@H]3CCC4=CC(=O)CC[C@@H]4[C@H]3CC[C@@]21C
inactive: outcome [18] | outcome [2] | Potency [3] | Potency [4] | outcome [5] | max response [6] -16% | Potency [7] | Potency [8] | outcome [9] | Potency [10] | Potency [11] | Potency [12] | outcome [14] | Potency [15] | outcome [16]

CCCCCC/C(C=O)=C\c1ccccc1
inactive: Potency [17] | outcome [1] | outcome [2] | Potency [4] | outcome [5] | max response [6] -10.1% and 0.846% | Potency [7] | Potency [8] | outcome [9] | Potency [10] | Potency [11] | Potency [12] | outcome [14] | Potency [15] | outcome [16]
44.1 µM (active) and inactive: Potency [3]

O=[N+]([O-])c1ccc(/C=C/c2ccc([N+](=O)[O-])cc2S(=O)(=O)O)c(S(=O)(=O)O)c1
inactive: outcome [18] | outcome [2] | Potency [3] | Potency [4] | outcome [5] | max response [6] 6.57% and 8.56% | Potency [7] | Potency [8] | outcome [9] | Potency [10] | Potency [11] | Potency [12] | Potency [13] | outcome [14] | Potency [15] | outcome [16]

O=C(O)[C@H](O)[C@@H](O)[C@H](O)[C@H](O)CO
inactive: Potency [17] | outcome [2] | Potency [4] | outcome [5] | max response [6] -0.628% and 0.139% | Potency [8] | outcome [9] | Potency [10] | Potency [11] | Potency [12] | outcome [14] | Potency [15]

C/C=C1/CC2C=CC1C2 (stereo unspecified)
inactive: Potency [17] | outcome [1] | outcome [2] | Potency [3] | Potency [4] | outcome [5] | max response [6] 4% and 6.36% | Potency [7] | Potency [8] | outcome [9] | Potency [10] | Potency [11] | Potency [12] | Potency [13] | outcome [14] | Potency [15] | outcome [16]

C=CCOC(=O)c1ccccc1C(=O)OCC=C
inactive: Potency [17] | outcome [1] | outcome [2] | Potency [3] | Potency [4] | outcome [5] | max response [6] 6.21% and 2.3% | Potency [7] | Potency [8] | outcome [9] | Potency [10] | Potency [11] | Potency [12] | Potency [13] | outcome [14] | Potency [15] | outcome [16]
